TAG inh – inhibitors of triacylglycerol accumulation; inhibition, % at 12.5 µM; H9c2 cells, Nile Red lipid (TAG) fluorescence; cells loaded with 200 µM oleic acid; AID 651582; 0.66% of 230,000 active;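 active = pattern-corrected inhibition of lipid staining of at least 50% with the nuclear-stain viability signal not falling by more than 50%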;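 note: 0% = DMSO wells and 100% = triacsin C control wells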
hiPSC survival – increases survival of single human iPS cells; hiPSC single-cell survival, ATPlite luminescence; 100% = ROCK inhibitor wells, 0% = DMSO; survival enhancement, % at 20 µM; 0.044% of 360,000 active; AID 602274; in the data active = survival enhancement above about 18%;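 note: cells exposed to compounds for 16 hours before the ATP read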
beta cell repl – induces beta-cell replication in MIN6 cells; MIN6 cells proliferation, ATPlite luminescence, 48 h; cells starved in 0.2% serum; 100% = growth in 10% serum; proliferation, % at 10 µM; 0.29% of 330,000 active;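 active = compounds whose signal lies at least 3.5 SD above the mean of all wells on their plate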;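 note: 0% = DMSO-treated cells in low-serum medium and 100% = 10% serum control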
TAG conf – triacylglycerol accumulation inhibition, confirmation; 71% of 990 active; shares compounds with TAG inh; H9c2 lipid accumulation, Nile Red fluorescence; cells loaded with 200 µM oleic acid; AID 651629; inhibition, % at 12.5 µM;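 active = mean inhibition across replicates of 40% or more; inactive = mean inhibition below 40%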;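 note: plate controls were DMSO only wells for no effect and Triacsin C treated wells for full effect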
Numbers without * were called inactive; · = not tested or not shown. Most compounds without a hit are left out; they make up all but 0.71% or so of the library.

SMILES | TAG inh | hiPSC survival | beta cell repl | TAG conf
CC1(C(=O)Nc2ccccc2)Cc2c(-c3ccc4c(c3)OCO4)ccnc2O1 (stereo unspecified) | -5.7 | 3.9 | · | ·
COc1cc(CNC(=O)Nc2nc(C(N)Cc3ccc(C(F)(F)F)cc3)cs2)cc(OC)c1OC (stereo unspecified) | 76.1* | -4.1 | · | 88.4*
CN(CC(=O)Nc1ccc(Cl)cc1)C(=O)CNC(=O)c1cccs1 | -5.5 | -0.4 | 4.0 | ·
CC(Sc1nc(NCc2ccccc2)nc(N2CCOCC2)n1)C(=O)Nc1ccccc1 (stereo unspecified) | 70.0* | -1.9 | -0.6 | 46.6*
Cc1ccccc1NC(=O)Nc1nc(C(N)C2CCCCC2)cs1 (stereo unspecified) | 132.8 | -2.7 | · | ·
COc1cc(Nc2ncc3c(n2)CCN(C(=O)Nc2ccc(C(C)C)cc2)C3)cc(OC)c1OC | 32.6 | -0.3 | · | ·
Cc1cc(C)cc(CC(=O)N2CCC2(C)C(=O)NS(=O)(=O)c2ccc(Cl)s2)c1 (stereo unspecified) | 74.9* | 1.1 | · | 3.7
O=C(NCc1ccccc1Cl)c1csc([C@@H]2C[C@H](O)[C@@H](CO)O2)n1 | 4.5 | 0.5 | · | ·
CSc1nc(N(C)NC(=O)c2ccc(Cl)cc2)c2ccccc2n1 | 64.9* | -1.6 | -6.1 | 66.2*
COc1ccc(Cl)cc1-c1cc(C(=O)Nc2ccc(C)c(NS(C)(=O)=O)c2)[nH]n1 | -9.4 | -3.1 | · | ·
COC(=O)C1=C(C)N(Cc2ccccc2)C(=NCc2ccc(OC)cc2)N[C@H]1c1ccccc1 | 56.3* | -6.2 | -5.7 | 17.0
COC(=O)/C=C/c1ccccc1S(=O)(=O)N(Cc1ccccc1)Cc1ccco1 | 53.8* | 1.3 | -7.5 | 47.6*
CC(O)c1nc2ccccc2n1C/C=C/c1ccccc1 (stereo unspecified) | -16.6 | -0.1 | -1.9 | ·
COc1ccc(C(C)NC(=O)C2CCN(CCOc3ccc(Cl)cc3Cl)CC2)cc1OC (stereo unspecified) | -1.4 | 1.4 | · | ·
C#CCN(C[C@H]1[C@H](OC(=O)NCc2ccccc2)[C@H](OC(=O)NCc2ccccc2)C[C@@H](C(=O)OC)[C@H]1C(=O)OC)S(=O)(=O)c1ccc(C)cc1 | 48.6 | -2.0 | · | ·
CCOC(=O)c1cc2c(=O)n3cccc(C)c3nc2n(Cc2ccco2)c1=NC(=O)c1cccnc1 | · | -0.9 | · | ·
COc1ccc(CNC(=O)CC[C@H]2O[C@@H](n3cnc4c(NC(=O)c5ccccc5)ncnc43)[C@H](O)[C@@H]2O)cc1 | · | -3.6 | · | ·
COc1cc(NC(=O)Nc2nc(C(N)CCc3ccccc3)cs2)cc(OC)c1OC (stereo unspecified) | 82.6* | -4.5 | · | 88.7*
NC(c1csc(Nc2ccc(C(F)(F)F)cn2)n1)C1CCCCC1 (stereo unspecified) | 26.3 | -2.9 | · | ·
CCOC(=O)C(=CNc1cccc(C)c1C)C(=O)OCC | · | 0.3 | 0.1 | ·
CC(=O)c1ccc(Nc2nc(C(N)C3CCCCC3)cs2)cc1 (stereo unspecified) | 14.2 | -2.4 | · | ·
CC1=C(C(=O)N2CCOCC2)CC(CC(=O)NCCc2ccccn2)C(=O)N1Cc1ccccc1 (stereo unspecified) | · | 3.1 | · | ·
CCCCn1c(-c2cccs2)nc2nc3ccccc3nc21 | 11.3 | 1.2 | -1.3 | ·
O=C(CCN1CCCCC1)c1cccc(Cl)c1 | 0.9 | -0.6 | · | ·
COc1ccc([C@H]2C[C@@H](n3cc(COC(=O)c4ccccc4)nn3)[C@H](O)CN2Cc2cccs2)cc1 | -25.5 | 0.5 | · | ·
SMILES | TAG inh | hiPSC survival | beta cell repl | TAG conf
COc1ccc(C2NCCc3c2[nH]c2ccccc32)cc1CN1CCc2cc(OC)c(OC)cc2C1C (stereo unspecified) | 37.3 | -0.7 | · | ·
CC1(C)C2CC=C(/C=N/NC(=S)Nc3cccnc3)C1C2 (stereo unspecified) | -2.4 | -0.3 | 0.6 | ·
C#CCN(C[C@H]1[C@H](OC(=O)NCCCCCC)[C@H](OC(=O)NCCCCCC)C[C@@H](C(=O)OC)[C@H]1C(=O)OC)S(=O)(=O)c1ccc(C)cc1 | 80.1* | -4.1 | · | 87.7*
COc1cccc(NC(=O)N2CCc3nc(Nc4ccc(C(C)C)cc4)ncc3C2)c1 | 70.6* | -1.5 | · | 83.4*
Cc1[nH]c2ccccc2c1/C=N/Nc1nc(Nc2ccc(F)cc2)nc(N2CCOCC2)n1 | 75.7* | 0.0 | -3.4 | 85.8*
C=C1C2=C(C(=O)N1OC)[C@@H](O)[C@@](C)(O)[C@@H](CCCCC)O2 | · | -0.5 | · | ·
CCC(C)(C(=O)NC1CCCC1)N(Cc1ccco1)C(=O)c1ccccn1 (stereo unspecified) | -1.3 | -1.2 | 3.5 | ·
